# Experimental data taken from PubChem BioAssay (Tox21).
# A number with no mark means an inactive call. Calls of active or inactive are those of the source. Calls come from the whole dose curve; as a rule, active = well fitted curve in the direction sought with a large enough effect in the repeat runs; inconclusive = weak or mixed curves; inactive = flat fitted curve, though single readings scatter.
# Assay: qHTS assay to test for compound auto fluorescence at 590 nm (red) in HEK293 cell free culture (AID 720683)
# Details: cell-free medium autofluorescence, Ex540/Em590 red; series mostly up to 91.3 µM; fluorescence, % of fluorescent control: at the top concentration
# Description: U.S. Tox21 Program National Center for Advancing Translational Sciences [NCATS] NIH Chemical Genomics Center [NCGC] U.S. Environmental Protection Agency [EPA] National Institutes of Environmental Health Sciences [NIEHS] National Toxicology Program [NTP] U.S. Food and Drug Administration [FDA] Tox21 Assay Overview: Compound auto fluorescence often interferes with screening of the compound library against various biological targets and signaling pathways. Some of these compounds may have fluorophoric properties. Such properties may interfere with the assay outputs resulting in false positives and/or negatives. To decrease such complications and ensure the compound activities are relevant in terms of biological response, the Tox21 10K compound library was screened for auto fluorescence. From the fluorophores used as reporter signals in our screening assays, the auto fluorescence equivalencies of compounds against three fluorophores have been evaluated: Triamterene, Fluorescein and Rose Bengal sodium for blue, green and red fluorescence, respectively. The fluorescence intensities were measured using Excitation/Emission wavelengths at 405/460nm, 485/535nm and 540/590nm for blue, green and red labels, respectively. This assay includes the red fluorescence data.
# Tox21 Assay Protocol Summary: 5 uL of culture medium (DMEM containing 10% FBS) per well was dispensed into black wall/clear bottom 1536-well plates using a Multidrop Combi Dispenser (ThermoFisher Scientific, Waltham, MA). After 23 nL compound or DMSO vehicle was transferred into assay plate by a pintool work station (Kalypsys, San Diego, CA), fluorescence intensities in the assay plates were measured by an Envision (PerkinElmer, Shelton, CT) plate reader using three labels for measuring blue, green and red fluorescence at […] 460, 535 and 590nm respectively.
# % is set by controls: 0 for no effect and ±100 for the full control effect.
SMILES,"fluorescence, % of fluorescent control",outcome
COC(C)(C)OC,-0.245%,–
Cc1ccc2nc(N)[nH]c(=O)c2c1Sc1ccncc1,-0.0267% [at 46 µM],–
C1=CCC2CC=CC2C1 (stereo not given),0.116%,–
COc1ccc(C)cc1,-0.0941%,–
CC[C@H]1OC(=O)[C@H](C)[C@@H](O[C@H]2C[C@@](C)(OC)[C@@H](O)[C@H](C)O2)[C@H](C)[C@@H](O[C@@H]2O[C@H](C)C[C@H](N(C)C)[C@H]2O)[C@](C)(O)C[C@@H](C)CN(C)[C@H](C)[C@@H](O)[C@]1(C)O,–,inactive
CCCCCCC(O)CCCCCCCCCCC(=O)OC (stereo not given),0.0053%,–
O=C(c1ccccc1)c1ccc(O)cc1,0.0508% [at 95.7 µM],–
Nc1ccn([C@H]2CS[C@@H](CO)O2)c(=O)n1,–,inactive
CCCCCCCCCCCSCC(=O)O,-0.0714%,–
Nc1nc(-c2ccc([N+](=O)[O-])cc2)cs1,0.0133%,–
Nc1nc2ccc(OC(F)(F)F)cc2s1,-0.0809% [at 46 µM],–
COc1ccc(-n2nc(C(F)F)cc2-c2ccc(S(C)=O)cc2)cc1 (stereo not given),0.161%,–
CCOC(=O)c1c(N)sc2c1CCN(Cc1ccccc1)C2,-0.17% [at 46 µM],–
CCCCCCOC(=O)CCCCC,0.0192%,–
CCCCCCCC(=O)Oc1c(Br)cc(C#N)cc1Br,0.0069%,–
[Cl][Nd]([Cl])[Cl],-0.746%,–
Nc1cccc2c(N)cccc12,0.394%,–
CC[C@@H](CO)NCCN[C@@H](CC)CO,0.0179% [at 18.6 µM],–
CC(C)(C)CCCCCCOC(=O)c1ccccc1C(=O)OCCCCCCC(C)(C)C,-0.408%,–
CC1=CC[C@@H]2C[C@H]1C2(C)C,0.0507% [at 18.6 µM],–

SMILES,"fluorescence, % of fluorescent control",outcome
Nc1ccc(F)cc1,0.0061% [at 95.7 µM],–
Cc1ccccc1S(N)(=O)=O,0.033%,–
COC(OC)OC,-0.256%,–
Cc1ccc2c(c1)CCCN2,-0.548%,–
CC(C)COC(=O)c1ccc(O)cc1,-0.0866%,–
O=C1OC[C@H](Cc2cccc(O)c2)[C@H]1Cc1cccc(O)c1,-0.0131% [at 46 µM],–
CC[C@H]1OC(=O)[C@H](C)[C@@H](O[C@H]2C[C@@](C)(OC)[C@@H](O)[C@H](C)O2)[C@H](C)[C@@H](O[C@@H]2O[C@H](C)C[C@H](N(C)C)[C@H]2O)[C@](C)(O)C[C@@H](C)C(=O)[C@H](C)[C@@H](O)[C@]1(C)O,–,inactive
CC(C(=O)O)c1ccc(C(=O)c2cccs2)cc1 (stereo not given),-0.0893% [at 18.6 µM],–
CC(=O)OCC1=C(C(=O)O)N2C(=O)[C@@H](NC(=O)CSc3ccncc3)[C@H]2SC1,-0.107% [at 46 µM],–
CC(C)N(C)C,-0.179%,–
O=C(NC(Cc1cc(=O)[nH]c2ccccc12)C(=O)O)c1ccc(Cl)cc1 (stereo not given),-0.142% [at 46 µM],–
O=C(O)c1ccc(O)cc1O,0.0223%,–
COc1ccc(C2C(=O)c3ccccc3C2=O)cc1,-0.02% [at 46 µM],–
O=CNNC=O,0.0465% [at 95.7 µM],–
C=CC(=O)O,–,inactive
CC(=O)Oc1cccc(O)c1,-0.056% [at 46 µM],–
CN=C(N)NC(=O)Nc1c(C)cccc1C,-0.647% [at 46 µM],–
CC(=O)NNC(C)=O,0.0943% [at 95.7 µM],–
O=C(Oc1ccccc1)c1ccc2ccccc2c1O,-0.0488%,–
CSSc1ccoc1C,-0.0768%,–
